{"source": "PubChem BioAssay AID1117283", "about": "(Broad Institute, 2014)", "note": "Results with a measured potency or affinity are listed apart. Active and inactive are the calls of the source.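 The calls were made as follows: active = fluorescent signal decreased by at least 40%; inconclusive = no clear call, values can overlap the other calls; inactive = the rest, including activity opposite to the expected direction.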", "data": [{"test": "fibronectin fibrillogenesis inhibitors in fibroblasts, dose response, AH1F cells, Alexa488-fibronectin fluorescence, cherry-pick, set 2 (AID 1117283);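 also: AH1F fibroblasts given Alexa488-labelled fibronectin at 24 nM final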", "settings": "Alexa488-fibronectin deposition fluorescence, overnight; series mostly up to 35 µM", "values": [{"smiles": "Cc1ccc(Nc2nnc(SCc3ccccc3)s2)cc1", "outcome": "inactive"}, {"smiles": "O=C(CSc1nc2ncc(Cl)cc2[nH]1)c1c[nH]c2ccccc12", "outcome": "inactive"}, {"smiles": "CN1CCN(C(=O)c2cccc(-c3cnc4cnc(-c5ccccc5Oc5ccccc5)cn34)c2)CC1", "outcome": "inactive"}, {"smiles": "COCC(=O)Nc1ccc2c(c1)C(=O)N(C)[C@@H]1CC[C@H](CC(=O)NCc3ccccc3Cl)O[C@H]1CO2", "outcome": "inactive"}, {"smiles": "CO[C@@H]1CN(C)C(=O)c2ccc(NC(=O)c3ccc(-c4ccccc4)cc3)cc2OC[C@H](C)NC[C@H]1C", "outcome": "inactive"}, {"smiles": "COc1cccc(-c2ccc3c(c2)[C@H]2[C@H](CCN2S(=O)(=O)c2cccc(OC)c2)[C@H](CO)N3)c1", "outcome": "inactive"}, {"smiles": "CO[C@H]1CN(C)C(=O)c2ccc(NC(=O)c3ccc(-c4ccccc4)cc3)cc2OC[C@H](C)NC[C@@H]1C", "outcome": "inactive"}, {"smiles": "Cc1cccc(NC(=O)c2ccc(S(=O)(=O)N3CCCCC3)cc2)n1", "outcome": "inactive"}, {"smiles": "Cc1oc2ccc(O)cc2c1C(=O)c1ccc(Br)cc1", "outcome": "inactive"}, {"smiles": "O=C(Nc1ccc(Cl)cc1)N1C[C@H]2[C@@H](c3ccccc31)[C@H](CO)N2CC1CCCC1", "outcome": "inactive"}, {"smiles": "C[C@H](O)C#Cc1ccc2c(c1)O[C@H](CN(C)C)[C@H](C)CN([C@H](C)CO)S2(=O)=O", "outcome": "inactive"}, {"smiles": "CC(C)Cc1nnc(NC(=O)CSc2nc(N)cc(=O)[nH]2)s1", "outcome": "inactive"}, {"smiles": "CO[C@H]1CN(C)C(=O)c2ccc(NC(=O)Nc3cc(Cl)cc(Cl)c3)cc2OC[C@H](C)NC[C@@H]1C", "outcome": "inactive"}, {"smiles": "Cc1ccc(S(=O)(=O)N2CC[C@@H]3[C@H](CO)Nc4ccc(-c5cccc(C(=O)N(C)C)c5)cc4[C@@H]32)cc1", "outcome": "inactive"}, {"smiles": "COCC(=O)Nc1ccc2c(c1)C(=O)N(C)[C@H]1CC[C@H](CC(=O)NCc3ccccc3Cl)O[C@H]1CO2", "outcome": "inactive"}, {"smiles": "C[C@@H]1CN([C@@H](C)CO)C(=O)c2cc(-c3ccncc3)cnc2O[C@@H]1CN(C)C(=O)Cc1cccnc1", "outcome": "inactive"}, {"smiles": "COc1ccc(CN(C2CCCC2)S(=O)(=O)c2ccc(-n3cnnn3)cc2)cc1OC", "outcome": "inactive"}, {"smiles": "CO[C@@H]1CN(C)C(=O)c2cc(NC(=O)Nc3cc(Cl)cc(Cl)c3)ccc2OC[C@H](C)NC[C@@H]1C", "outcome": "inactive"}, {"smiles": "COC(=O)C[C@H]1CC[C@@H]2[C@@H](COc3ccc(NC(=O)Cc4cccs4)cc3C(=O)N2C)O1", "outcome": "inactive"}, {"smiles": "COC(=O)C[C@H]1CC[C@H]2[C@@H](COc3ccc(NC(=O)Cc4cccs4)cc3C(=O)N2C)O1", "outcome": "inactive"}, {"smiles": "C[C@H]1CN([C@@H](C)CO)C(=O)c2cc(-c3ccccc3)cnc2O[C@@H]1CN(C)Cc1ccccc1", "outcome": "inactive"}, {"smiles": "C[C@H](CO)N1C[C@H](C)[C@@H](CN(C)C(=O)c2cccc(F)c2)Oc2ncc(-c3ccccc3)cc2C1=O", "outcome": "inactive"}, {"smiles": "C[C@H](CO)N1C[C@H](C)[C@H](CN(C)Cc2ccc(-c3ccccc3)cc2)Oc2ccc(NC(=O)C3CCCCC3)cc2C1=O", "outcome": "inactive"}, {"smiles": "Cc1ccn2cc(-c3ccc(NC(=O)c4ccco4)cc3)nc2c1", "outcome": "inactive"}, {"smiles": "C[C@@H]1CN([C@H](C)CO)C(=O)c2cc(NC(=O)C3CCCCC3)ccc2O[C@@H]1CN(C)Cc1ccc(-c2ccccc2)cc1", "outcome": "inactive"}, {"smiles": "CO[C@H]1CN(C)C(=O)c2cc(NC(C)=O)ccc2OC[C@@H](C)N(C(=O)CN2CCOCC2)C[C@H]1C", "outcome": "inactive"}, {"smiles": "COCC(=O)Nc1ccc2c(c1)C(=O)N(C)[C@H]1CC[C@@H](CC(=O)NCc3ccccc3Cl)O[C@@H]1CO2", "outcome": "inactive"}, {"smiles": "COCC(=O)Nc1ccc2c(c1)C(=O)N(C)[C@H]1CC[C@@H](CC(=O)NCc3ccccc3Cl)O[C@H]1CO2", "outcome": "inactive"}, {"smiles": "Nc1nc(-c2cc3c(cc2Cl)OCCO3)cs1", "outcome": "inactive"}, {"smiles": "C[C@@H]1CN([C@H](C)CO)C(=O)c2cccc(NC(=O)Nc3ccc(C(F)(F)F)cc3)c2O[C@@H]1CN(C)C(=O)Nc1cccc2ccccc12", "outcome": "inactive"}, {"smiles": "C[C@H](CO)N1C[C@H](C)[C@H](CN(C)Cc2ccccc2)Oc2ncc(-c3ccccc3)cc2C1=O", "outcome": "inactive"}, {"smiles": "C[C@@H](O)C#Cc1ccc2c(c1)O[C@@H](CN(C)C)[C@@H](C)CN([C@@H](C)CO)S2(=O)=O", "outcome": "inactive"}, {"smiles": "O=C(c1cccnc1)N1C[C@H]2[C@@H](c3ccccc31)[C@@H](CO)N2CC1CCCC1", "outcome": "inactive"}, {"smiles": "COc1cccc(CNC(=O)CCc2nnc3ccc(NCCCN4CCCC4=O)nn23)c1", "outcome": "inactive"}, {"smiles": "CC(C)(C)[S@@](=O)N1Cc2cc(C(=O)NCc3ccccc3F)nc(-c3cccc(-c4ccncc4)c3)c2[C@H]1CCO", "outcome": "inactive"}, {"smiles": "COC(=O)C[C@@H]1CC[C@H]2[C@@H](COc3ccc(NC(=O)Cc4cccs4)cc3C(=O)N2C)O1", "outcome": "inactive"}, {"smiles": "Cc1ccc(S(=O)(=O)N2CC[C@@H]3[C@@H](CO)Nc4ccc(-c5cccc(C(=O)N(C)C)c5)cc4[C@@H]32)cc1", "outcome": "inactive"}]}]}
